In PubChem BioAssay (NCI):
About 83,000 compounds went through this panel and 20% of them were active in at least one assay; those are over-represented in the sample as a whole.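 Assay: single dose, 48 h. Readout: percent growth (0 = no net growth; negative = cell death). Active: <10.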 Active and inactive are the calls of the source.

Tests used:
Assay in all cases: NCI-60 one-dose screen, 48 h (100 = growth as untreated, 0 = no growth, -100 = all killed)
Settings in all cases: 10 µM unless noted
HCT-15 colon = system: HCT-15 colon
HT29 colon = system: HT29 colon
SNB-75 CNS = system: SNB-75 CNS
SNB-19 CNS = system: SNB-19 CNS
PC-3 prostate = system: PC-3 prostate
SK-MEL-5 melanoma = system: SK-MEL-5 melanoma
UACC-62 melanoma = system: UACC-62 melanoma
LOX IMVI melanoma = system: LOX IMVI melanoma
SK-MEL-28 melanoma = system: SK-MEL-28 melanoma
SK-MEL-2 melanoma = system: SK-MEL-2 melanoma
SN12C renal = system: SN12C renal
UO-31 renal = system: UO-31 renal
TK-10 renal = system: TK-10 renal
ACHN renal = system: ACHN renal
CAKI-1 renal = system: CAKI-1 renal
A498 renal = system: A498 renal
CCRF-CEM leukemia = system: CCRF-CEM leukemia
MOLT-4 leukemia = system: MOLT-4 leukemia
EKVX NSCLC = system: EKVX NSCLC

Measured: growth

CN1CCCCC1CCN1c2ccccc2Sc2ccc(Br)cc21 (stereo unspecified)
inactive: HCT-15 colon 54.6% | HT29 colon 29.8% | SNB-19 CNS 97.4% | PC-3 prostate 56.2% | SK-MEL-5 melanoma 60.3% | UACC-62 melanoma 76.8% | LOX IMVI melanoma 60% | SK-MEL-28 melanoma 68.6% | SK-MEL-2 melanoma 69.5% | SN12C renal 73.3% | UO-31 renal 32.9% | TK-10 renal 72.3% | ACHN renal 58.7% | CAKI-1 renal 55.6% | A498 renal 66.7% | CCRF-CEM leukemia 32.6% | MOLT-4 leukemia 30.3%
active: SNB-75 CNS 3.86%

Oc1cccc(Nc2nccc(-c3ccc4ccccc4c3)n2)c1
active: CCRF-CEM leukemia 6.6%
inactive: HCT-15 colon 22.2% | HT29 colon 56.8% | SNB-75 CNS 23.3% | SNB-19 CNS 28.7% | PC-3 prostate 28.1% | SK-MEL-5 melanoma 32.5% | UACC-62 melanoma 32.9% | LOX IMVI melanoma 32.5% | SK-MEL-28 melanoma 49.5% | SK-MEL-2 melanoma 14.5% | EKVX NSCLC 50.5% | UO-31 renal 34% | TK-10 renal 62% | ACHN renal 37.6% | CAKI-1 renal 24% | A498 renal 71.2% | MOLT-4 leukemia 23.5%

CCCCCCCCOC(=O)CC[C@@H](C)[C@H]1CC[C@H]2[C@@H]3[C@H](OC(=O)CCN)C[C@@H]4C[C@H](OC(=O)CCN)CC[C@]4(C)[C@H]3C[C@H](OC(=O)CCN)[C@]12C
inactive: HCT-15 colon 102% | HT29 colon 39.6% | SNB-75 CNS 63.9% | SNB-19 CNS 116% | PC-3 prostate 87.3% | SK-MEL-5 melanoma 97% | UACC-62 melanoma 104% | LOX IMVI melanoma 63.2% | SK-MEL-28 melanoma 58.4% | SK-MEL-2 melanoma 126% | SN12C renal 77.6% | UO-31 renal 105% | TK-10 renal 136% | ACHN renal 96.2% | CAKI-1 renal 108% | A498 renal 131% | MOLT-4 leukemia 26.1%
active: CCRF-CEM leukemia -37.5%

O=c1c2cccc3c(NC4CCCCC4)ccc(c32)c2nc3ccccc3n12
inactive: HCT-15 colon 74.8% | HT29 colon 76.8% | SNB-75 CNS 83% | SNB-19 CNS 89.4% | PC-3 prostate 80% | SK-MEL-5 melanoma 66.1% | UACC-62 melanoma 82.8% | LOX IMVI melanoma 73.4% | SK-MEL-28 melanoma 92.1% | SN12C renal 87% | UO-31 renal 41.4% | TK-10 renal 77.4% | ACHN renal 72.9% | CAKI-1 renal 47.2% | A498 renal 99.1% | CCRF-CEM leukemia 65.4% | MOLT-4 leukemia 49.8%

Cc1ccc(C2CC3c4ccccc4C2C2CCCCN32)cc1 (stereo unspecified)
inactive: HCT-15 colon 99.8% | HT29 colon 90.4% | SNB-75 CNS 69.9% | SNB-19 CNS 87.4% | PC-3 prostate 80% | SK-MEL-5 melanoma 76.4% | UACC-62 melanoma 99.3% | LOX IMVI melanoma 84.4% | SK-MEL-28 melanoma 96.4% | SK-MEL-2 melanoma 88.2% | SN12C renal 90.3% | UO-31 renal 91.7% | TK-10 renal 97.1% | ACHN renal 97.8% | A498 renal 139% | CCRF-CEM leukemia 92.2% | MOLT-4 leukemia 94.8%

C#Cc1nc2ccccc2c(=O)[nH]1
active: HCT-15 colon -47% | HT29 colon -55.2% | SNB-75 CNS -56.1% | PC-3 prostate -38.2% | SK-MEL-5 melanoma -34.6% | UACC-62 melanoma -77.2% | LOX IMVI melanoma -69.4% | SK-MEL-28 melanoma -64.8% | SK-MEL-2 melanoma -21.9% | SN12C renal -41.3% | UO-31 renal -72% | TK-10 renal -42.3% | ACHN renal -69.2% | CAKI-1 renal -86.4% | A498 renal -61.5% | CCRF-CEM leukemia -17% | MOLT-4 leukemia -21.4%
inactive: SNB-19 CNS 69.2%

O=C(/C=C/c1ccc(B(O)O)cc1)/C=C/c1ccc(B(O)O)cc1
active: HCT-15 colon 8.01% | HT29 colon -8.22% | LOX IMVI melanoma -36.5% | UO-31 renal -72.3%
inactive: SNB-75 CNS 72.4% | SNB-19 CNS 69% | PC-3 prostate 57.1% | SK-MEL-5 melanoma 85.5% | UACC-62 melanoma 13% | SK-MEL-28 melanoma 86.7% | SK-MEL-2 melanoma 110% | SN12C renal 57.5% | TK-10 renal 99.3% | ACHN renal 86.8% | A498 renal 71.1% | CCRF-CEM leukemia 25% | MOLT-4 leukemia 51%

CCOC(=O)CC(C)=N
inactive: HCT-15 colon 105% | HT29 colon 103% | SNB-75 CNS 84% | SNB-19 CNS 99.7% | PC-3 prostate 104% | SK-MEL-5 melanoma 100% | UACC-62 melanoma 102% | LOX IMVI melanoma 118% | SK-MEL-28 melanoma 101% | SK-MEL-2 melanoma 111% | SN12C renal 103% | UO-31 renal 98.5% | ACHN renal 109% | CAKI-1 renal 111% | CCRF-CEM leukemia 118% | MOLT-4 leukemia 106%

CC1(C)OCC2OC3(C(=O)O)OC(C)(C)OC3C2O1 (stereo unspecified)
inactive: HCT-15 colon 99.6% | HT29 colon 108% | SNB-75 CNS 89.2% | SNB-19 CNS 100% | PC-3 prostate 106% | SK-MEL-5 melanoma 105% | UACC-62 melanoma 111% | LOX IMVI melanoma 84.5% | SK-MEL-28 melanoma 124% | SK-MEL-2 melanoma 105% | SN12C renal 106% | UO-31 renal 94.2% | TK-10 renal 102% | ACHN renal 103% | CAKI-1 renal 103% | A498 renal 93.6% | CCRF-CEM leukemia 108% | MOLT-4 leukemia 97.9%

CC(=O)OCC1OC(OC2=C(CC=C(Cl)Cl)C(=O)c3ccccc3C2=O)C(OC(C)=O)C(OC(C)=O)C1OC(C)=O (stereo unspecified)
inactive: HCT-15 colon 56.9% | HT29 colon 90.8% | SNB-75 CNS 71.1% | SNB-19 CNS 99.3% | PC-3 prostate 47.4% | SK-MEL-5 melanoma 66.3% | UACC-62 melanoma 86.1% | LOX IMVI melanoma 39.9% | SK-MEL-28 melanoma 91.4% | SK-MEL-2 melanoma 61.3% | SN12C renal 85.8% | UO-31 renal 69.3% | TK-10 renal 117% | ACHN renal 59.9% | A498 renal 75.4%
active: CCRF-CEM leukemia -19.3% | MOLT-4 leukemia -21.1%

CC1=C(NCCN2CCCC2)C(=O)c2c(OCc3ccc(F)c(Cl)c3)cccc2C1=O
inactive: HCT-15 colon 49.1% | HT29 colon 20.5% | SNB-75 CNS 69.9% | SNB-19 CNS 93% | PC-3 prostate 60.3% | SK-MEL-5 melanoma 59% | UACC-62 melanoma 91.7% | LOX IMVI melanoma 12.9% | SN12C renal 71.2% | UO-31 renal 42.8% | TK-10 renal 69.1% | ACHN renal 83.8% | CAKI-1 renal 50.2% | A498 renal 38.7% | CCRF-CEM leukemia 40.6% | MOLT-4 leukemia 44.3%
active: SK-MEL-28 melanoma -53.4%
